Screening results deposited in PubChem by National Center for Advancing Translational Sciences (NCATS).
Shiga toxin inh: blocks Shiga toxin action in Vero cells | Vero cells, Shiga toxin protein synthesis inhibition reporter | inhibition, % at 38.7 µM | 290,000 compounds, 9.2% hits | AID 2315; in the data active means inhibition mostly above about 28%, no sharp cut-off; inactive means mostly below about 43%; further: 0% is about no effect
Pf growth 96h: P. falciparum growth inhibition at 96 hours | P. falciparum luciferase reporter growth, 96 h | Potency, µM (highest dose often 28.7 µM), without a hit: top-dose activity change, negative = inhibition, hits mostly inhibitors | 320,000 compounds, 6.9% hits; further: potency means the concentration at half of the fitted maximal effect; on the % scale 0 is the no-effect control and ±100 the full control effect
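96 h incubation, 37 C, 5% CO2, of luciferase-reporter P. falciparum-infected RBCs (2% hematocrit, 0.05% parasitemia final) with test compounds; endpoint luminescence.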
CHX counter: affects cycloheximide protein synthesis inhibition readout, counter-screen; cell reporter, cycloheximide protein synthesis inhibition counterscreen; 300,000 compounds, 12% hits; max response, %; in the data active means max response mostly above about 13%, no sharp cut-off; inactive means mostly below about 14%; further: read at 38.3 µM for the half of the compounds with a filed dose; 0% is about no effect
Pf growth 48h: inhibits P. falciparum growth in the first generation, 48 h; P. falciparum luciferase growth in erythrocytes, 48 h; Potency, µM (titrated, usually from 28.7 µM), without a hit: at the highest dose activity change, negative = inhibition, usual class: inhibitors; 310,000 compounds, 5.9% hits; AID 504832; further: potency means the concentration at half of the fitted maximal effect; on the % scale 0 is the no-effect control and ±100 the full control effect
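Growth was read as firefly luciferase luminescence after a 48 h, 37 C, 5% CO2 exposure of compounds to reporter-bearing P. falciparum cultures (0.1% parasitemia, 2% hematocrit final) in Albumax-supplemented RPMI 1640.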
Numbers without * were called inactive; i = inactive; ? = inconclusive; . = not tested or not shown; + = active, no number; [ ] = dose if it differs, or a comment. A selection: hits, their analogues and other compounds. The true share with any hit is near 21%. Unless noted, the call rests on the fitted dose curve; in most records, active means well fitted inhibition curve with a large enough effect; inconclusive means small, poorly fitted or top-dose-only effect, or another doubt; inactive means no such curve, though single readings can be large or run the other way.

SMILES	Shiga toxin inh	Pf growth 96h	CHX counter	Pf growth 48h
NC(=O)c1ccc(NC(=O)COC(=O)/C=C/c2ccc3c(c2)OCO3)cc1	66.0*	-9.0%	26.1*	56.0%
CC(/C=C1\SC(=S)N(CCCC(=O)Nc2ccc(C(=O)O)cc2)C1=O)=C\c1ccccc1	15.3	?	0.9	?
O=C(Nc1ccccc1)C1=C[C@H](c2csc3ccccc23)C[C@H](OCc2ccc(CO)cc2)O1	3.3	?	1.5	?
C/C(=N\NC(=O)c1ccncc1)c1cccc(NC(=O)c2ccc(Cl)s2)c1	77.5*	42.0%	30.7*	27.9%
CN(C(=O)COC(=O)C1CCN(S(=O)(=O)c2c(Cl)cccc2Cl)CC1)C1CCS(=O)(=O)C1 (configuration not stated)	.	4.6%	.	?
CCOC(=O)CSc1nnc(NC(=O)c2cccc([N+](=O)[O-])c2)s1	-2.2	11.7µM*	-1.8	-22.4%
CN(C)c1ncnc2sc(-c3ccccc3)cc12	40.4	38.8%	16.2*	134.5%
CCc1ccc(NC(=O)C(C)n2nc(C)c([N+](=O)[O-])c2C)cc1 (configuration not stated)	4.5	?	-2.9	-15.4%
CSc1nc(NCC(C)C)c2c3c(sc2n1)CN(C)CC3	-10.2	3.29µM*	-0.4	?
COc1ccc2[nH]c3c(c2c1)CCNC3C1CC=C(C)CC1 (configuration not stated)	-3.6	21.9%	-0.9	?
CC(C)CC1Nc2ncnc(N3CCN(c4ccccn4)CC3)c2N(Cc2ccc(Br)cc2)C1=O (configuration not stated)	.	8.28µM*	.	7.38µM*
c1ccc2[nH]c(CCCc3nc4ccccc4[nH]3)nc2c1	-5.1	13.1µM*	-2.0	?
CCC(C)C(=O)Nc1nc(C)c(-c2csc(Nc3cc(OC)ccc3OC)n2)s1 (configuration not stated)	-12.1	9.28µM*	-1.8	2.33µM*
N#C/C(=C\c1cn(CCOc2ccccc2)c2ccccc12)C(=O)NCC1CCCO1 (configuration not stated)	-25.2	?	29.4*	9.28µM*
O=c1[nH]c2ccccc2nc1CCc1ccccc1	70.7*	96.4%	24.2*	51.8%
C/C(=N\NC(=S)NCc1ccccc1)c1ccccc1F	46.0*	-27.8%	23.5	?
CC(C)CN(C(=O)c1ccco1)c1nc2ccccc2s1	42.7	13.6%	+	?
CCCc1cc(=O)c2ccc(OCC(C)=O)cc2o1	3.1	0.0%	2.1	63.1%
O=[N+]([O-])c1ccc(C(O)C23CN4CN(CN(C4)C2)C3)cc1 (configuration not stated)	16.1	?	-0.4	-2.6%
CCc1sc(-c2ccccc2)nc1C(=O)OC	11.6	30.1%	10.4	18.4%
Cc1ccc(-c2noc(C3CCN(S(C)(=O)=O)CC3)n2)o1	80.4*	-28.2%	19.9*	84.2%
CCc1nnc(NC(=O)CSc2ccc(-c3ccc(-n4cccn4)cc3)nn2)s1	.	137.8%	.	44.1%
CCCC(=O)c1ccc(N2CCCCC2)c(F)c1	94.2*	3.0%	46.9*	37.9%
C/C(CC(=O)N1CCN(C=O)CC1)=N\NC(=O)c1cc2ccccc2cc1O	5.0	-8.6%	1.7	-9.7%
COc1ccc(S(=O)(=O)N2CCOC2CNC(=O)C(=O)NCCCN2CCOCC2)cc1C (configuration not stated)	-6.1	0.8%	-1.7	-1.3%
SMILES	Shiga toxin inh	Pf growth 96h	CHX counter	Pf growth 48h
COc1ccc(C(=O)Nc2ccc(C(=O)N3CCCCC3C)cc2)c(OC)c1OC (configuration not stated)	-5.0	-93.9%	-4.0	?
CCC(C)(C)NCC(=O)Nc1ccc(OC(F)(F)F)cc1	35.0	3.3%	15.5*	.
COc1ccc(Cc2nnc(NC(=O)c3ccc(OC)c(OC)c3)s2)cc1	-1.4	?	0.3	-2.7%
COc1ccc(OC)c(S(=O)(=O)Nc2c(NC3CCCCC3)c3ccccc3oc2=O)c1	-5.1	-21.8%	-11.3	?
CCNS(=O)(=O)c1ccc(NC(=O)c2ccc(Cn3cc(Br)cn3)o2)cc1	-12.8	11.7µM*	-1.7	-24.5%
COc1ccc(CN2C(=O)CC(C(=O)NCCc3ccc(S(N)(=O)=O)cc3)SC2=Nc2ccccc2)cc1 (configuration not stated)	3.5	i	11.5	?
CCc1ccc(NC(=O)c2ccc3ncsc3c2)cc1	67.6*	i	44.0*	138.1%
COc1ccc(NC(=O)c2ccc(COc3ccccc3)o2)c(OC)c1	-5.1	8.28µM*	3.4	-7.7%
COCCN1Cc2cccc(C(=O)Nc3ccc4c(c3)OCCO4)c2C1=O	65.1*	-11.8%	30.9*	.
Cc1cc(/C=N/NC(N)=S)c(C)n1-c1cccc(Cl)c1	-7.5	50.8%[5.75 µM]	-3.7	-26.5%
C=CCOc1ccc(C2/C(=C(\O)c3ccc4c(c3)CC(C)O4)C(=O)C(=O)N2CCN2CCOCC2)cc1OCC (configuration not stated)	-8.3	3.5%	11.2	-16.4%
CCCC1=[N+](CC(=O)c2ccccc2)CCn2c(C)ccc21	-4.7	10.1%	-1.0	?
CCCCCCCCCCCCCCCC[N+](C)(C)Cc1ccccc1	.	3.01µM*	.	1.69µM*
O=C(Nc1ccc(Br)cc1)c1ccc2ncsc2c1	88.6*	243.9%	49.6*	198.0%
Clc1ccc(OCc2nc(-c3ccncc3)no2)c(Cl)c1	122.0*	10.4µM*	63.6*	-58.1%
COc1ccc(C2c3[nH]c4ccccc4c3CCN2Cc2ccoc2)c(F)c1 (configuration not stated)	-7.0	?	1.8	?
Cc1[nH]c(C)c(S(=O)(=O)N2CCCCC2C)c1C(=O)N1CCCC1 (configuration not stated)	3.9	-7.7%	-1.5	1.7%
O=C(C1=NN(c2ccccc2)C(=O)CC1)N1CCc2ccccc2C1	-5.3	-0.1%	-0.6	12.8%
O=C(CCC(=O)N/N=C/c1ccccc1O)NCc1ccccc1	27.3	-16.4%	-1.1	-2.2%
COc1cc(NC(=S)N2CCCC(CO)C2)cc(OC)c1 (configuration not stated)	19.1	2.4%	-0.4	13.0%
CS(=O)(=O)c1ccc(Cl)c(NC(=O)CSc2nc3ccccc3c(=O)n2Cc2ccco2)c1	.	-15.6%	.	10.0%
CC(C)CNC(=O)[C@H](Cc1ccccc1)NC(=O)c1cccs1	-4.0	9.1%	-5.2	-14.6%
COc1ccc(NC(=O)c2cc3c(Cl)nc4ccccc4c3s2)c(OC)c1	-2.0	-7.7%	-1.9	28.2%
c1ccc(-c2csc(Nc3nc(N4CCOCC4)nc(N4CCOCC4)n3)n2)cc1	-20.8	-11.1%	1.6	?
CC1CN(S(=O)(=O)c2ccc(C(=O)N(CCCN(C)C)c3nc4c(Cl)cccc4s3)cc2)CC(C)O1 (configuration not stated)	-5.8	29.4%	-0.5	6.7%
SMILES	Shiga toxin inh	Pf growth 96h	CHX counter	Pf growth 48h
CN1CCN(/N=C/c2nc(-c3ccccc3Cl)n3ccccc23)CC1	-11.8	?	-1.6	?
COc1ccc(C(CCN2CCOCC2)c2c(O)cc(OC)cc2OC)cc1 (configuration not stated)	-11.0	3.29µM*	-2.2	3.7µM*
Cc1cccc(-n2nc3c(c2NC(=O)C(C)C)CSC3)c1	-3.0	26.6%	-1.9	29.4%
COc1ccc(N2C(=O)N3[C@H](c4cccc(C)c4)[C@@H]4C(=O)N(Cc5ccccc5)C(=O)[C@@H]4[C@]3(Cc3ccccc3)C2=O)cc1	0.4	4.65µM*	4.6	?
Cc1ccc(/C=N/NC(=O)Cc2ccc(O)cc2)s1	25.5	7.38µM*	27.2*	5.8%
CC(=O)Nc1nc2cc([N+](=O)[O-])ccc2s1	.	3.2%	.	31.5%
